{"source": "the OligoGym collection", "data": [{"target": "C11orf53", "experiment": "pooled miR-30 sensor sort-seq; sequence = guide strand", "conditions": "shRNA", "values": [{"sequence": "TCAGATAAGAAAGATCTTCTGA", "sensor-assay potency score (higher = more potent)": 0.556}, {"sequence": "TTTGACACCGTCATGAAAGGGG", "sensor-assay potency score (higher = more potent)": 0.41}, {"sequence": "TTATTCTGAAAATCCAGTCCTG", "sensor-assay potency score (higher = more potent)": 0.403}, {"sequence": "TTCTGACACCGTAGTAACCTGA", "sensor-assay potency score (higher = more potent)": -0.43}, {"sequence": "TCTGACACCGTAGTAACCTGAC", "sensor-assay potency score (higher = more potent)": 0.0785}, {"sequence": "TGACACACCTAAAACAATCTTT", "sensor-assay potency score (higher = more potent)": 0.469}, {"sequence": "TATTCTGAAAATCCAGTCCTGA", "sensor-assay potency score (higher = more potent)": -0.0201}, {"sequence": "TTACTGTTGTGGAAGTCTGAGT", "sensor-assay potency score (higher = more potent)": -0.608}, {"sequence": "TAGGTCATTTGACACCGTCATG", "sensor-assay potency score (higher = more potent)": -1.72}, {"sequence": "TTTACTGTTGTGGAAGTCTGAG", "sensor-assay potency score (higher = more potent)": -0.231}, {"sequence": "TCGTCCACTAACAAAGAGCAGC", "sensor-assay potency score (higher = more potent)": -0.909}, {"sequence": "TAAATAGGAAGTGAGCTGGGTC", "sensor-assay potency score (higher = more potent)": 0.00724}]}, {"target": "C11orf54", "experiment": "pooled miR-30 sensor sort-seq; sequence = guide strand", "conditions": "shRNA", "values": [{"sequence": "TAAACTCAGAATTGAACCCGAG", "sensor-assay potency score (higher = more potent)": 0.00773}, {"sequence": "TTTTATTCAGATCATAAACTTT", "sensor-assay potency score (higher = more potent)": -0.546}, {"sequence": "TTTCTCACTGTATTTCTCCAGT", "sensor-assay potency score (higher = more potent)": -0.237}, {"sequence": "ATAAGTAAGGCACACCTCCAAC", "sensor-assay potency score (higher = more potent)": -1.21}, {"sequence": "TCTGAAATGGACCTGCTCCTGC", "sensor-assay potency score (higher = more potent)": -0.481}, {"sequence": "TTATTCACTTCTTCATCAGAGT", "sensor-assay potency score (higher = more potent)": -0.552}, {"sequence": "TATTCCACTATATCTGGAGTAG", "sensor-assay potency score (higher = more potent)": -0.318}, {"sequence": "ATAAACTCAGAATTGAACCCGA", "sensor-assay potency score (higher = more potent)": 0.903}, {"sequence": "TTCTTCATCAGAGTTCAAGGGG", "sensor-assay potency score (higher = more potent)": 0.466}, {"sequence": "TTTCATTTCATAAAAATGCAAC", "sensor-assay potency score (higher = more potent)": -0.462}, {"sequence": "TGGAGTAGTGTCATAATGGTAG", "sensor-assay potency score (higher = more potent)": -0.457}]}]}
